Source: PubChem BioAssay (Broad Institute)
The full list was thinned out, with hits kept by preference.
IDE exosite FP: displaces the probe from the exo-site of human IDE; purified IDE, FL-6b probe fluorescence polarization; stronger effect = lower value; z-score at 20 µM; hit rate 6.3% among 17,000; AID 1259349;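 active means z-score of -3 or lower, meaning strong loss of probe binding signal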;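 further: His-tagged human IDE residues 42-1019 made in E. coli with 30 nM FL-6b probe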
Large screens that a line does not name were inactive; ! = not active in a repeat.

COc1ccc(NC(=O)N2CC(=O)N3[C@H](CO)[C@H](c4ccc(Br)cc4)[C@H]3C2)cc1	none
O=C(Nc1ccccc1F)N1CC(=O)N2[C@@H](CO)[C@@H](c3ccc(C#CC4CCCC4)cc3)[C@@H]2C1	none
O=C(c1ccc2c(c1)OCO2)N1CC(=O)N2[C@H](CO)[C@H](c3ccc(-c4ccccc4)cc3)[C@@H]2C1	none
O=C(Nc1ccccc1)N1CC(=O)N2[C@@H](CO)[C@H](c3ccc(C#CC4CCCCC4)cc3)[C@@H]2C1	none
C=C(C)C[C@H]1CCn2nncc2COCCNC1=O	none
O=S(=O)(c1ccccc1F)N1CCCCN2[C@H](CO)[C@@H](c3ccc(-c4cccnc4)cc3)[C@H]2C1	none
COc1ccc2c3c([nH]c2c1)[C@H](CO)N(Cc1cc(F)ccc1F)CC31CN(C(=O)C2CCC2)C1	none
O=C(c1ccc(F)cc1)N1CC(=O)N2[C@@H](CO)[C@@H](c3ccc(C4=CCCC4)cc3)[C@@H]2C1	none
CCC(=O)N1CC(=O)N2[C@H](CO)[C@@H](c3ccc(-c4ccccc4F)cc3)[C@@H]2C1	IDE exosite FP -5.2
Cc1ccccc1S(=O)(=O)N1[C@@H]2CNC[C@H]1C2c1ccc(-c2ccc(C(=O)N(C)C)cc2)cc1 (some centres not stated)	none
CC(=O)N1CC(=O)N2[C@@H](CO)[C@H](c3ccc(C#Cc4cccnc4)cc3)[C@@H]2C1	none
C/C=C/c1ccc([C@H]2[C@@H](CO)N(C(=O)C3CCC3)[C@@H]2CN(CC)C(=O)CC)cc1	none
COc1cccc(-c2ccc(C3[C@@H]4CN(Cc5cccc(F)c5)C[C@H]3N4)cc2)c1 (some centres not stated)	none
O=C(C1CC1)N1CC(=O)N2[C@H](CO)[C@H](c3ccc(C#CCc4ccccc4)cc3)[C@H]2C1	none
Cc1cccc(-c2ccc([C@H]3[C@H](CO)N4C(=O)CN(C(=O)NC5CCCCC5)C[C@@H]34)cc2)c1	IDE exosite FP -16.3
CCCC#Cc1ccc([C@@H]2[C@@H](CO)N3C(=O)CN(C(=O)c4cccnc4)C[C@@H]23)cc1	none
CN(C)C(=O)c1cccc(-c2ccc([C@H]3[C@@H](CO)N(C(=O)C4CC4)[C@H]3C#N)cc2)c1	none
CN1C(=O)c2cc(NC(=O)c3ccc(C#N)cc3)ccc2OC[C@H]2O[C@@H](CC(=O)Nc3cc(F)ccc3F)CC[C@@H]21	none
N#C[C@H]1[C@@H](c2ccc(C#CC3(O)CCCC3)cc2)[C@H](CO)N1C(=O)C1CC1	none
CCS(=O)(=O)Nc1ccc2c(c1)C(=O)N(C)[C@@H]1CC[C@H](CC(=O)NCc3ccccc3F)O[C@H]1CO2	none
COc1ccc(CNC(=O)C[C@H]2C=C[C@H](NC(=O)c3cccc(F)c3)[C@H](CO)O2)cc1	none
CC(=O)NC[C@H]1[C@H](c2ccccc2)[C@@H](CO)N1C(=O)Cc1ccncc1	none
C/C=C/c1ccc([C@@H]2[C@@H](C#N)N(C(=O)NC3CCCC3)[C@@H]2CO)cc1	none
COc1ccc(C#Cc2ccc([C@@H]3[C@@H](CO)N4C(=O)CN(C(=O)NC(C)C)C[C@@H]34)cc2)cc1	none
CCS(=O)(=O)N1CC(=O)N2[C@H](CO)[C@@H](c3ccc(-c4cccc(F)c4)cc3)[C@H]2C1	none
CCS(=O)(=O)N1CC(=O)N2[C@H](C1)[C@@H](c1ccc(C#CC3CCCCC3)cc1)[C@@H]2CO	none
CCC(=O)N1[C@H](CN(C)C(C)=O)[C@@H](c2ccc(-c3ccc(F)cc3)cc2)[C@@H]1CO	none
COc1ccc2c3c([nH]c2c1)[C@H](CO)N(Cc1nccs1)CC31CCN(C(=O)C2CCCCC2)CC1	none
COCC#Cc1ccc([C@@H]2[C@H](CO)N3C(=O)CN(C(=O)Nc4cc(F)ccc4F)C[C@@H]23)cc1	none
COc1ccc2c3c([nH]c2c1)[C@H](CO)N(Cc1cccc(F)c1)CC31CCN(C(C)=O)CC1	IDE exosite FP -6.6
C[C@@H]1CN([C@H](C)CO)C(=O)c2cc(NC(=O)Nc3cccc4ccccc34)ccc2O[C@@H](C)CCCCO[C@H]1CN(C)S(=O)(=O)c1cn(C)cn1	none
O=C(Cc1ccccn1)N1CC(=O)N2[C@H](C1)[C@@H](c1ccc(C#CC3CC3)cc1)[C@@H]2CO	IDE exosite FP -3.1
Cc1ccc(-c2ccc([C@H]3[C@H]4CN(C(=O)c5ccncc5)CC(=O)N4[C@H]3CO)cc2)cc1	none
COc1cccc(C#Cc2ccc([C@H]3[C@@H](CO)N4C(=O)CN(C(C)=O)C[C@H]34)cc2)c1	IDE exosite FP -7.89
O=C(C1CCCCC1)N1CC(=O)N2[C@H](C1)[C@@H](c1ccc(-c3ccccc3F)cc1)[C@@H]2CO	none
COc1ccccc1S(=O)(=O)N(C)C[C@@H]1OCc2ccccc2-c2ccccc2C(=O)N([C@H](C)CO)C[C@@H]1C	none
N#C[C@@H]1[C@H](c2ccccc2C2=CCCCC2)[C@@H](CO)N1C(=O)Cc1ccncc1	none
CCS(=O)(=O)N1CC(=O)N2[C@@H](CO)[C@H](c3ccc(-c4ccccc4C)cc3)[C@@H]2C1	IDE exosite FP -5.8
O=C(c1ccccn1)N1CC[C@@H]2[C@H](CO)Nc3ccc(Br)cc3[C@@H]21	none
O=C(C1CCCCC1)N1CC(=O)N2[C@H](C1)[C@H](c1ccc(C#Cc3cccc(F)c3)cc1)[C@@H]2CO	none
CC(=O)N1CCCCN2[C@@H](CO)[C@H](c3ccc(Br)cc3)[C@@H]2C1	none
O=C(NC[C@@H]1N[C@@H](CO)[C@H]1c1ccccc1)c1ccccc1F	none
Cc1cccc(-c2ccc([C@H]3[C@@H](CO)N4C(=O)CN(C(=O)Cc5ccccn5)C[C@@H]34)cc2)c1	IDE exosite FP -11
COc1cccc(C#Cc2ccc([C@@H]3[C@@H](C#N)N(C(=O)C4CCC4)[C@H]3CO)cc2)c1	none
CC(C)CC#Cc1ccc([C@H]2[C@@H](CO)N3CCCCN(C(=O)NC4CCCC4)C[C@@H]23)cc1	none
C[C@H]1CCCCO[C@H](CN(C)C(=O)Nc2ccc3c(c2)OCO3)[C@@H](C)CN([C@@H](C)CO)C(=O)c2cc(NS(=O)(=O)c3ccc(F)cc3)ccc2O1	none
CN1c2ccc(Br)cc2[C@H]2[C@H](CCN2C(=O)CN2CCOCC2)[C@H]1CO	none
COc1cccc(NC(=O)Nc2ccc3c(c2)C(=O)N(C)C[C@@H](OC)[C@@H](C)CN[C@H](C)CO3)c1	none
CN1c2ccc(-c3cccc(C#N)c3)cc2[C@@H]2[C@@H](CCN2C(=O)Cc2ccccn2)[C@H]1CO	none
CCS(=O)(=O)N1CC(=O)N2[C@H](CO)[C@@H](c3ccc(-c4ccccc4F)cc3)[C@@H]2C1	IDE exosite FP -11
CCC(=O)N1CC(=O)N2[C@@H](CO)[C@H](c3ccc(C#Cc4cccc(F)c4)cc3)[C@@H]2C1	none
COc1ccc(C#Cc2ccc([C@H]3[C@H](CO)N4C(=O)CN(C(C)=O)C[C@@H]34)cc2)cc1	none
CCNC(=O)[C@H]1[C@H](CO)[C@H]2Cn3c(ccc(/C=C/c4ccccc4)c3=O)[C@@H]1N2C(=O)c1ccncc1	none
COc1cccc(-c2ccc([C@@H]3[C@H]4CN(S(=O)(=O)c5cn(C)cn5)CCCCN4[C@H]3CO)cc2)c1	IDE exosite FP -5.54
C[C@@H]1CCCCO[C@@H](CN(C)S(=O)(=O)c2cn(C)cn2)[C@@H](C)CN([C@@H](C)CO)C(=O)c2cc(NC(=O)Nc3cccc4ccccc34)ccc2O1	IDE exosite FP -4.2
COc1ccc2c3c([nH]c2c1)[C@@H](CO)N(C(=O)c1cccnc1)CC31CN(C(=O)Nc2cccc(F)c2)C1	none
CCC(=O)Nc1ccc2c(c1)C(=O)N(C)C[C@H](OC)[C@H](C)CN(C(=O)Cc1cccnc1)[C@H](C)CO2	none
Cc1ccc(-c2ccc([C@@H]3[C@H](CO)N4C(=O)CN(C(=O)c5ccncc5)C[C@@H]34)cc2)cc1	none
